hgDAF-12 ag – activates the H. glycines DAF-12 receptor ligand-binding domain | HEK293 GAL4-hgDAF12 UAS-luciferase reporter, agonist luminescence; normalized to butyrate control | activation, % at 6.8 µM | 370,000 compounds, 1.8% hits | AID 687014;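 active = activation above a cutoff set at the mean of all screened compounds plus 3 SD, cut at about 10% in these data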
ssDAF12 agonist – S. stercoralis DAF-12 activation, primary screen | HEK293 ssDAF-12/GRIP1 lit1-tk-luc reporter, luminescence; % of 3 µM dafachronic acid response | AID 652126 | activation, % at 6.8 µM | 370,000 compounds, 1% hits;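 active = activation above the mean over all tested compounds plus 3 SD, cut at about 0.9% in these data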
DAX1 inh-1 – inhibitors of human orphan nuclear receptor DAX1 (NR0B1) | inhibition, % at 6.75 µM | P51843 | 340,000 compounds, 0.99% hits | AID 504766 | HEK293 Gal4-DAX1 luciferase reporter, luminescence;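 active = inhibition above the mean over all tested compounds plus 3 SD, cut at about 4.2% in these data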;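 note: inhibition shows as a rise in luminescence from relieved DAX1 repression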
Target sequence (P51843 207-470 limits assumed): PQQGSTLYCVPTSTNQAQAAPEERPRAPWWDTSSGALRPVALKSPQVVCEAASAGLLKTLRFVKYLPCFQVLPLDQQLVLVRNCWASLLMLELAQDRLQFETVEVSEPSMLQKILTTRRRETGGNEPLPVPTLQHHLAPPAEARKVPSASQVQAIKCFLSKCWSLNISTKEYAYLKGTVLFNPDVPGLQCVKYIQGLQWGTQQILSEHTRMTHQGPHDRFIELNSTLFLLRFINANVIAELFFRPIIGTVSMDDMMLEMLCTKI
DAX1 inh-2 – blocks DAX1 repression of SF-1 activated StAR promoter | HEK293T StAR-luciferase reporter, SF-1/DAX-1 repression relief | 370,000 compounds, 1.1% hits | inhibition, % at 6.8 µM;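 active = inhibition above the mean over all tested compounds plus 3 SD, cut at about 3.6% in these data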;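 note: higher inhibition means more luminescence from relief of DAX-1 repression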
hcDAF12 agonist – H. contortus DAF-12 activation, primary screen; activation, % at 6.8 µM; 370,000 compounds, 1.4% hits; HEK293 hcDAF-12 lit1-tk-luc reporter, luminescence; 0% DMSO, 100% Δ7-dafachronic acid; AID 652067;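 active = activation above the mean of all tested compounds plus 3 SD, cut at about 5.5% in these data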
Hits are given with their value; . = inactive; / = no result shown. An excerpt weighted towards active compounds, which were near 4.1% of everything screened.

SMILES	hgDAF-12 ag	ssDAF12 agonist	DAX1 inh-1	DAX1 inh-2	hcDAF12 agonist
O=C(O)CCC(=O)Nc1cccc2cccnc12	.	.	5.2	.	.
Cc1cc(C)n2nc(S(=O)(=O)N(CC(C)C)CC(C)C)nc2n1	.	1.0	.	.	.
C[C@@H]1CN([C@@H](C)CO)C(=O)c2c(c3ccccc3n2C)-c2ccccc2CO[C@H]1CN(C)C(=O)[C@H](C)c1ccccc1	.	.	.	.	.
CCCCn1c(N)c(N(CC)C(=O)COc2ccc(C#N)cc2)c(=O)[nH]c1=O	.	1.3	.	.	.
COCCN1CCc2c(C)nc3c(-c4ccc(OC)c(OC)c4)cnn3c21	.	.	.	.	.
C[C@@H]1CN([C@H](C)CO)C(=O)CCCn2nncc2CO[C@H]1CN(C)C(=O)Nc1ccc2c(c1)OCCO2	.	1.5	/	.	.
CC(C)C[C@H]1COc2cccc(F)c2S(=O)(=O)N1Cc1cn(CCC2OCCCO2)nn1	.	.	/	.	.
O=C(Nc1nnc(-c2ccco2)o1)C1CC1	.	.	.	.	6.4
O=C(NNC(=O)[C@@H]1CCCC[C@@H]1C(=O)O)c1cccs1	.	.	.	.	.
C/C(=N\Nc1ccc(Cl)c(C(=O)O)c1)c1cccs1	.	.	.	.	.
CCOc1ccc(C2N(c3ccc(OC)cc3)C(=O)C3CCCN32)cc1OC (stereo unspecified)	.	.	4.8	.	.
Cn1nnnc1SCc1csc(Nc2ccccc2)n1	.	.	.	.	.
O=C(NC(=S)Nc1cccnc1)c1cccs1	.	.	.	.	.
COCC(=O)Nc1ccc2c(c1)[C@@H]1C[C@H](CC(=O)OC)O[C@H](CO)[C@@H]1O2	.	.	4.6	.	.
COC(=O)c1ccc(NC(=O)COC(=O)C2CC(=O)N(Cc3ccccc3)C2)cc1 (stereo unspecified)	.	.	4.2	.	.
Cc1ccc2c(N)c(C#N)sc2n1	.	.	.	.	.
Cc1cccc(OCC(=O)Nc2cc(C)ccc2O)c1	.	1.1	.	.	.
COC(=O)C[C@@H]1CC[C@@H]2[C@H](COc3ccc(NC(=O)c4ccc5c(c4)OCO5)cc3C(=O)N2C)O1	.	.	/	.	.
CCOc1ncccc1C(=O)OCC(=O)c1ccccc1	.	.	.	.	.
Brc1ccc(-c2nc(-c3ccccc3)no2)o1	12	1.4	.	.	6.1
C/C(CC(=O)Nc1ccccn1)=N\NC(=O)C(=O)Nc1cccc(C)c1	.	.	.	.	.
c1ccc(Cc2cnc(N3CCN(Cc4csc5ccccc45)CC3)nc2)cc1	.	.	/	.	.
CC(=O)c1c(C)[nH]c(C(=O)OCC(=O)Nc2ccc(C)cc2[N+](=O)[O-])c1C	.	.	.	.	.
COc1cccc(CNC(=O)[C@H]2CCCN2)c1	.	.	/	.	.
C=C1c2ccccc2NC(=O)N1c1ccc(OC)cc1	.	.	.	.	.
SMILES	hgDAF-12 ag	ssDAF12 agonist	DAX1 inh-1	DAX1 inh-2	hcDAF12 agonist
Cc1ccsc1/C=N\NC(=O)c1ccc2c(c1)OCO2	.	.	.	4.0	.
O=C1N(Cc2ccccc2)c2ccc(Br)cc2[C@]12C[C@H](O)CO2	.	.	/	.	.
CCC(=O)Nc1ccc(S(=O)(=O)Nc2ccccn2)cc1	.	1.4	.	.	.
Cc1cc2c(c(C)c1CCO[C@@H]1O[C@H](CO)[C@@H](O)[C@H](O)[C@H]1O)C(=O)[C@@H](C)[C@@H]2O	.	.	.	.	.
O=C(CSc1nc2ccccc2c(=O)n1-c1ccc(Cl)cc1)N/N=C/C=C/c1ccccc1[N+](=O)[O-]	.	.	.	.	5.8
C=CCCC(=O)N1CCC(C(=O)NC2CCCc3ccccc32)CC1 (stereo unspecified)	.	.	/	.	.
O=C(Cc1ccccc1)NC(=S)Nc1ccc(OC(F)F)cc1	.	.	.	.	.
Clc1ccc(NC2(c3nnnn3C3CCCCC3)CCCCC2)cc1	.	.	4.7	.	.
COc1ccc(NC(=O)C2C(c3ccc4c(c3)OCO4)=Nc3ccccc3N2C(C)=O)cc1 (stereo unspecified)	.	.	/	.	6.2
CCOCCCNC(=S)N(CCCN(C)C)Cc1cc2cc3c(cc2[nH]c1=O)OCCO3	.	.	4.7	.	.
O=C(COC(=O)c1cc(Cl)nc(Cl)c1)NCCc1ccc(F)cc1	.	1.6	.	.	.
COc1ccc(CN2C(=O)C(CC(=O)NC(c3ccccc3)c3ccccc3)CC(C(=O)N(C(C)C)C(C)C)=C2C)cc1 (stereo unspecified)	.	.	.	.	.
COc1ccc(S(=O)(=O)Cc2ccc(C(=O)NC3CC3)o2)cc1	.	.	13	.	.
O=C1SC(c2ccccc2)=C/C1=C\N1CCCCC1	.	.	.	.	6.1
Cc1ccc(Sc2ccc(CN3CCCC3)cc2[N+](=O)[O-])cc1	.	.	.	.	.
COC(=O)c1ccccc1S(=O)(=O)N1CCC(C(=O)NCC2CCCO2)CC1 (stereo unspecified)	.	.	4.3	.	.
CCOc1cc(OCC)cc(C(=O)N2CCC[C@H]2C(=O)N2CCC[C@H]2C(=O)N[C@H](C)c2ccccc2)c1	.	.	/	.	.
COc1ccc(C2CC(c3ccc4ccccc4c3)=NN2C(=O)CNC2CCCCC2)cc1 (stereo unspecified)	.	.	.	.	.
Clc1ccc(OCCn2ccnc2)c(Cl)c1	.	.	8.9	.	.
C=CCOc1ccc(/C=C/C(=O)OCC(=O)N2CCC(c3ccccc3)=N2)cc1	.	.	.	.	.
Cn1c(CNc2nc3ccccc3n2CCN2CCCCC2)nc2ccccc21	.	.	.	.	.
CCOC(=O)C(C)(C)CC#CCN(CC#Cc1ccccc1)S(=O)(=O)c1ccc(C)cc1	.	.	/	.	.
CCOC(=O)/C(=N\Nc1cc(Cl)ccc1Cl)N1CC(C)OC(C)C1 (stereo unspecified)	.	.	.	.	.
COc1ccc(NC(=O)c2csc3c2CCCC3)cc1	/	/	.	/	/
COc1cccc(C(NC(C)=O)c2nc(-c3ccoc3)cs2)c1 (stereo unspecified)	.	.	/	.	.
SMILES	hgDAF-12 ag	ssDAF12 agonist	DAX1 inh-1	DAX1 inh-2	hcDAF12 agonist
Cn1c(=O)c(C(=O)NCCc2ccccc2)c(O)c2ccccc21	.	1.7	.	.	6.3
O=c1cc(-c2ccccc2)c2ccc(O)cc2o1	.	.	.	.	.
Oc1ccc(Nc2nc(-c3cccs3)cs2)cc1	.	.	.	.	.
COc1ccccc1CN(CC(=O)NCc1ccc(F)cc1)C(=O)c1csnn1	.	.	.	.	.
CCCC(=O)Nc1cccc(-c2nc3ccccc3o2)c1	.	.	.	.	.
O=C(Nc1ccc2c(c1)OCCO2)C(c1ccnc2ccccc12)n1c(=O)c(-c2ccco2)nc2ccccc21 (stereo unspecified)	.	1.5	/	.	.
O=[N+]([O-])c1ccc(OCCCCCN2CCOCC2)cc1	.	.	5.0	.	.
O=C(CSc1ncccn1)Nc1cc(Cl)ccc1[N+](=O)[O-]	.	.	4.8	.	.
CN(C)CCCSc1nc2ccccc2s1	.	2.0	.	.	.
Cc1ccc2nsnc2c1NC(=O)c1sc2ccccc2c1Cl	.	.	.	.	.
CCCCOc1ccc(CC(=O)NCC(=O)O)cc1	.	.	4.9	.	.
CCN(CC)S(=O)(=O)c1ccc2c(c1)c(=O)c(C(=O)NCCCN(C)c1ccccc1)cn2C	.	.	.	.	.
CC(C)[C@H](NC(=O)OCc1ccccc1)C(=O)OCC(=O)N1CCCCC1	12	.	.	.	.
CC(C)c1nnc(NC(=O)c2cccc(NC(=O)C(F)(F)F)c2)s1	12	.	.	.	.
O=C(Oc1ccc2c(-c3ccccc3)cc(=O)oc2c1)c1cccs1	.	.	4.4	.	.
